# Test results as given in PubChem BioAssay (EPA / NIEHS).
# Results filed as inconclusive are left out. Calls of active or inactive are those of the source. How the source made its calls, unless noted: active means hit-call score of the fitted dose curve at least 0.9, where 1 is the maximum; inconclusive means response in the unintended direction; inactive means score below 0.9.
# Tests used:
# [1] = CEETOX_H295R_MTT_cell_viability: Viability Assessment in the CeeTox HT-H295R MTT Assay (AID 2283718; active means hit-call score of the fitted dose curve at least 0.9, where 1 is the maximum; inactive means score below 0.9;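 on AC50: curve fitted both ways so AC50 may mark viability loss or gain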)
# Summary of the method: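 Human H295R adrenal cells, prestimulated 48 h with 10 uM forskolin, were exposed 48 h to chemicals in 0.1% DMSO. Viability was measured in the same wells by MTT (0.5 mg/ml, 4 h, 37 C), absorbance 570/650 nm, as percent of controls.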
# [2] = Tanguay_ZF_120hpf_ActivityScore_legacy: (Legacy) Oregon State University Tanguay Lab 120 Hour Post-fertilization zebrafish Assay Score for Activity (AID 2283742);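 on AC50: dechorionated Tropical 5D wild-type zebrafish embryos held singly per well; static exposure from 6 hpf until 120 hpf at 28 °C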
# Summary of the method: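 Dechorionated Tropical 5D embryos, one per well from 6 hpf, statically exposed to 120 hpf at 28 °C in 0.64% DMSO. Mortality and malformations scored binary by brightfield microscopy; activity score combines 18 endpoints, fitted positively versus DMSO.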
# [3] = target: Luciferin 4-monooxygenase (Photinus pyralis) (UniProt P08659); assay: CCTE_Simmons_QuantiLum_inhib_2: CCTE's Firefly Luciferase Inhibition Assay, Simmons Lab (AID 2283767);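 on AC50: potency for inhibitors that lower luciferase luminescence relative to DMSO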
# Summary of the method: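 Luminescence loss relative to DMSO vehicle defines inhibition; detection reagent containing 150 uM D-luciferin and 147 uM dATP (final, pH 7.8) is injected immediately before each read. Enzyme is preincubated with an 8-point titration (5 nM–87.5 uM final) for 30 min at 37C.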
# [4] = ACEA_AR_agonist_AUC_viability: ACEA Biosciences xCELLigence Real-Time Cell Analysis on Androgen Receptor Agonism for Viability (AID 2283775);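 on AC50: viability read 80 hours after compound addition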
# Summary of the method: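 Real-time impedance tracking of 22Rv1 growth, readings every 5 min for 5 h then hourly; area-under-curve viability endpoint at 80 hours, relative to DMSO. Compounds at eight concentrations, 1:4 steps, top 100 uM, n = 2.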
# [5] = ACEA_AR_antagonist_AUC_viability: ACEA Biosciences xCELLigence Real-Time Cell Analysis on Androgen Receptor Antagonism for Viability (AID 2283776);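 further: 22Rv1 human prostate cancer cells growing on impedance electrode plates; hits lower the growth signal relative to DMSO meaning cytotoxicity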
# Summary of the method: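 22Rv1 prostate cells, continuous dosing up to 100 uM final (0.5% DMSO max), duplicate plates. Growth measured by impedance; AUC at 80 h, loss of signal vs DMSO.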
# [6] = STM_H9_CystineISnorm_perc: Stemina devTOX quickPredict H9 human embryonic stem cell (hESC)-based Assay for Cystine (CYSS) Metabolite Biomarker, Normalized (AID 2283713; active means hit-call score of the fitted dose curve at least 0.9, where 1 is the maximum; inactive means score below 0.9)
# Summary of the method: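 H9 hESC, pluripotent; compound 72h, re-dosed q24h with medium change. Last-24h medium → 40% acetonitrile deproteinization → UPLC-HRMS. CYSS area / C13-CYSS standard, then % of 0.1% DMSO median.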
# [7] = STM_H9_OrnCyssISnorm_ratio: Stemina devTOX quickPredict H9 human embryonic stem cell (hESC)-based Assay for Ornithine (ORN):Cystine (CYSS) Ratio (AID 2283714)
# Summary of the method: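 Undifferentiated H9 hESCs exposed 72 h, media and compound replaced every 24 h; final 24-h conditioned media deproteinized and analysed by UPLC-HRMS against C13 spike-ins. Value is the internal-standard-normalized ORN/CYSS ratio versus 0.1% DMSO.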
# [8] = system: chicken Androgen Receptor (AR), gene 422165; assay: ATG_chAR_XSP1: Attagene TRANS-FACTORIAL Multi-Species (XSP1) HepG2 Assay for chicken Androgen Receptor (AR) (AID 2283768)
# Summary of the method: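 HepG2 cells transiently transfected with multiplexed GAL4-UAS reporter units expressing chimeric chicken AR-Gal4; 3 nM 6-alpha-fluorotestosterone for partial AR stimulation; 24 h after dosing, reporter mRNA by RT-PCR and capillary electrophoresis, gain-of-signal versus DMSO.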
# [9] = system: zebrafish Androgen Receptor (AR), gene 100005148; assay: ATG_zfAR_XSP1: Attagene TRANS-FACTORIAL Multi-Species (XSP1) HepG2 Assay for zebrafish Androgen Receptor (AR) (AID 2283771)
# Summary of the method: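 HepG2 cells were transiently transfected with a zebrafish AR-GAL4 reporter system and partially stimulated with 3 nM 6-alpha-fluorotestosterone. Reporter mRNA was measured after 24 h dosing by RT-PCR with capillary electrophoresis, and gain-of-signal was fitted relative to DMSO.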
# [10] = target: zebrafish Estrogen Receptor (ESR1), esr1 (gene 259252) (UniProt P57717); assay: ATG_zfER1_XSP1: Attagene TRANS-FACTORIAL Multi-Species (XSP1) HepG2 Assay for zebrafish Estrogen Receptor (ESR1) (AID 2283772)
# Summary of the method: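 HepG2 cells were transiently transfected with multiplexed GAL4-UAS reporter units driven by chimeric NR-GAL4 proteins, dosed for 24 h with 3 nM 6-alpha-fluorotestosterone present, and reporter mRNA quantified by RT-PCR and capillary electrophoresis versus DMSO.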
# [11] = system: zebrafish Estrogen Receptor (ESR2B), gene 317733; assay: ATG_zfER2b_XSP1: Attagene TRANS-FACTORIAL Multi-Species (XSP1) HepG2 Assay for zebrafish Estrogen Receptor (ESR2B) (AID 2283773)
# Summary of the method: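 HepG2 cells transiently transfected with GAL4-UAS reporter units for chimeric zebrafish ER2b-Gal4, with 3 nM 6-alpha-fluorotestosterone present; reporter mRNA measured 24 h after dosing by RT-PCR and capillary electrophoresis, gain versus DMSO.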
# [12] = system: frog Estrogen Receptor (ESR2), gene 100174814; assay: ATG_frER2_XSP1: Attagene TRANS-FACTORIAL Multi-Species (XSP1) HepG2 Assay for frog Estrogen Receptor (ESR2) (AID 2283774)
# Summary of the method: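 HepG2 cells transiently transfected with GAL4-UAS reporter units expressing chimeric frog ER-Gal4; 3 nM 6-alpha-fluorotestosterone present. After 24 h dosing, reporter mRNA quantified by RT-PCR and capillary electrophoresis; gain-of-signal fitted relative to DMSO.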
# [13] = system: frog Estrogen Receptor (ESR1), gene 398734; assay: ATG_frER1_XSP1: Attagene TRANS-FACTORIAL Multi-Species (XSP1) HepG2 Assay for frog Estrogen Receptor (ESR1) (AID 2283777)
# Summary of the method: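 HepG2 cells transiently transfected with frog ER–GAL4 chimera and GAL4-UAS reporter, with 3 nM 6-alpha-fluorotestosterone present; 24 h dosing, reporter mRNA quantified by RT-PCR and capillary electrophoresis, gain of signal versus DMSO.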
# Sequence of Luciferin 4-monooxygenase (Photinus pyralis) (P08659 whole entry, looked up): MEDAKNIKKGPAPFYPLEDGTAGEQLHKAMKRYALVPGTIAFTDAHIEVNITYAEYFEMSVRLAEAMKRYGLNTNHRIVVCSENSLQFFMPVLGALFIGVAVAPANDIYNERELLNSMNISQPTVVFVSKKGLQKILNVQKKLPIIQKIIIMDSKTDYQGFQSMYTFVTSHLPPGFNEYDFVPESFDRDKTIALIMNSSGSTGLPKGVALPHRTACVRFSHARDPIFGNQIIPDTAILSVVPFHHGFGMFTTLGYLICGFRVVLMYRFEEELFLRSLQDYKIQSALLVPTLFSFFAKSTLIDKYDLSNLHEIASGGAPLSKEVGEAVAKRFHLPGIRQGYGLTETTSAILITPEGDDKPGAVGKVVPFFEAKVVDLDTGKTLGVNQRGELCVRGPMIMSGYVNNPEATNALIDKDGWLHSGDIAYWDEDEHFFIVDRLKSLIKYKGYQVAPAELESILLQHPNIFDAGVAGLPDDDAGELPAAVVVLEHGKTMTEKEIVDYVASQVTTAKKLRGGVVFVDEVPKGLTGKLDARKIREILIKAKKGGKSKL
# Sequence of zebrafish Estrogen Receptor (ESR1), esr1 (gene 259252) (P57717 whole entry, looked up, the tested form may be a part): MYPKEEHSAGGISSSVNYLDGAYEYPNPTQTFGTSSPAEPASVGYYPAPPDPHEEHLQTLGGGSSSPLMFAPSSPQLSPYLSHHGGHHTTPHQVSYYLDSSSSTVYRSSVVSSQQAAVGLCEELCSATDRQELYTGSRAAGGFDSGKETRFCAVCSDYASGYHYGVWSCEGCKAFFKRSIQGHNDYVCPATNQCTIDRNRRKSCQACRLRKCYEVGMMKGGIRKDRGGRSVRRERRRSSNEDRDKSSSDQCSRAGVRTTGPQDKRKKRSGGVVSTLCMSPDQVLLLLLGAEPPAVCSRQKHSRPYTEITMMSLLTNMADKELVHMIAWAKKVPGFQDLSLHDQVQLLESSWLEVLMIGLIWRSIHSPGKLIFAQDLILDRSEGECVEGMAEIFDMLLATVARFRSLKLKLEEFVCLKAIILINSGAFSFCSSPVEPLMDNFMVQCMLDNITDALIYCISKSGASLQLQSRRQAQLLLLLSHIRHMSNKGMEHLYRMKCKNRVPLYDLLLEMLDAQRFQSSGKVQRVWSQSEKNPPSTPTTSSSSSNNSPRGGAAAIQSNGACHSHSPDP
smiles,measurement,setting,value
NC(=O)N(O)[C@@H]1C=C[C@H](Oc2cccc(Oc3ccc(F)cc3)c2)C1,outcome,[1],inactive
same,outcome,[2],inactive
same,AC50,[3],16.7 µM (active)
same,AC50,[4],40.8 µM (active)
same,AC50,[5],25 µM (active)
CCc1nn(C2CCCCC2)c2cc(C3(C#N)CCC(C(=O)O)CC3)ccc12 (stereo unspecified),outcome,[1],inactive
same,AC50,[2],0.421 µM (active)
same,outcome,[5],inactive
Oc1cccc(O)c1,AC50,[1],1.35 µM (active)
same,outcome,[2],inactive
same,AC50,[3],16.1 µM (active)
same,outcome,[5],inactive
C[C@@H]1C[C@H]2[C@@H]3CCC4=CC(=O)C=C[C@]4(C)[C@@]3(F)[C@@H](O)C[C@]2(C)[C@@]1(O)C(=O)COP(=O)(O)O,outcome,[6],inactive
same,outcome,[7],inactive
same,outcome,[1],inactive
same,outcome,[2],inactive
same,outcome,[5],inactive
CCN(CC)CCNc1ccc(CNC=O)c2sc3ccc(OC)cc3c(=O)c12,AC50,[6],2.53 µM (active)
same,AC50,[7],5.78 µM (active)
same,outcome,[2],inactive
same,outcome,[3],inactive
same,AC50,[4],7.1 µM (active)
same,AC50,[5],5.35 µM (active)
CC[C@H](c1ccc(O)cc1)[C@@H](CC)c1ccc(O)cc1,outcome,[2],inactive
same,outcome,[3],inactive
same,outcome,[8],inactive
same,outcome,[9],inactive
same,AC50,[10],0.000114 µM (active)
same,AC50,[11],6.57e-05 µM (active)
same,AC50,[12],0.000101 µM (active)
same,AC50,[4],10.7 µM (active)
same,AC50,[5],10.1 µM (active)
same,AC50,[13],0.0764 nM (active)
CCCCCCCCOC(=O)CCCCCCCCC(=O)OCCCCCCCC,outcome,[2],inactive
same,outcome,[4],inactive
same,outcome,[5],inactive
OC1CCCCC1,outcome,[2],inactive
same,outcome,[4],inactive
same,outcome,[5],inactive
CCC(C)(C)C1CCC(O)CC1 (stereo unspecified),outcome,[2],inactive
same,outcome,[9],inactive
same,outcome,[10],inactive
same,AC50,[11],10 µM (active)
same,outcome,[12],inactive
same,outcome,[4],inactive
same,outcome,[5],inactive
same,outcome,[13],inactive
CC[C@H](C)[C@@H](C(=O)O)n1sc2ccccc2c1=O,outcome,[2],inactive
same,outcome,[5],inactive
C=C(C)C(=O)OCCC(F)(F)C(F)(F)C(F)(F)C(F)(F)C(F)(F)C(F)(F)F,outcome,[2],inactive
same,outcome,[4],inactive
same,outcome,[5],inactive
ClC1=C(Cl)C(Cl)(Cl)C(Cl)=C1Cl,outcome,[2],inactive
same,AC50,[4],74.8 µM (active)
same,AC50,[5],68 µM (active)
CC(=O)CC(C)(C)O,outcome,[2],inactive
same,outcome,[4],inactive
same,outcome,[5],inactive
CCCCCCC(=O)O,outcome,[2],inactive
same,outcome,[5],inactive
Oc1cc2ccccc2c2ccccc12,AC50,[2],31.4 µM (active)
same,AC50,[3],30.1 µM (active)
same,AC50,[4],18.1 µM (active)
same,AC50,[5],10.7 µM (active)
COCC(C)OCC(C)O (stereo unspecified),outcome,[2],inactive
same,outcome,[4],inactive
OCCC(F)(F)C(F)(F)C(F)(F)C(F)(F)C(F)(F)C(F)(F)F,outcome,[2],inactive
same,outcome,[4],inactive
COCC(C)O (stereo unspecified),outcome,[2],inactive
same,outcome,[4],inactive
same,outcome,[5],inactive
CC(C)(C)c1cccc(C(C)(C)C)c1O,outcome,[2],inactive
same,outcome,[3],inactive
same,outcome,[4],inactive
same,outcome,[5],inactive
O=C1OC2(c3ccccc31)c1cc(Br)c(O)c(Br)c1Oc1c2cc(Br)c(O)c1Br,outcome,[4],inactive
OCCC(F)(F)C(F)(F)C(F)(F)C(F)(F)C(F)(F)C(F)(F)C(F)(F)C(F)(F)F,outcome,[2],inactive
same,outcome,[4],inactive
same,outcome,[5],inactive
CC(O)C(=O)O (stereo unspecified),outcome,[4],inactive
CC(C)(C)c1ccc(O)c(C(C)(C)C)c1,AC50,[2],0.00448 µM (active)
same,outcome,[3],inactive
same,AC50,[4],17.4 µM (active)
same,AC50,[5],21 µM (active)
CCCCC(CC)COC(=O)CCCCC(=O)OCC(CC)CCCC (stereo unspecified),outcome,[2],inactive
same,outcome,[4],inactive
same,outcome,[5],inactive
Cc1oc(-c2ccccc2)nc1CCOc1ccc(C[C@H](Nc2ccccc2C(=O)c2ccccc2)C(=O)O)cc1,AC50,[2],33.2 µM (active)
same,outcome,[3],inactive
same,AC50,[4],14 µM (active)
same,AC50,[5],14.4 µM (active)
same,outcome,[13],inactive
COc1cc(CCC(=O)CC(=O)CCc2ccc(O)c(OC)c2)ccc1O,AC50,[4],68.5 µM (active)
same,AC50,[5],61.8 µM (active)
CCCCCCCC(=O)O,outcome,[2],inactive
same,outcome,[4],inactive
same,outcome,[5],inactive
CCCCC(CC)COC(=O)CCCCC(=O)OCc1ccccc1 (stereo unspecified),outcome,[2],inactive
same,outcome,[4],inactive
same,outcome,[5],inactive
Cc1cc(C)c(O)c(C)c1,outcome,[2],inactive
same,outcome,[3],inactive
same,outcome,[4],inactive
same,outcome,[5],inactive
OC1CCC(C2CCCCC2)CC1 (stereo unspecified),outcome,[2],inactive
same,AC50,[4],81.3 µM (active)
same,AC50,[5],50 µM (active)
CCCCCCCCCCCCCC[N+](C)(C)C,outcome,[3],inactive
same,AC50,[4],4.73 µM (active)
same,AC50,[5],6.52 µM (active)
CCCCCCCCCCCCN1CCCC1=O,AC50,[2],45.8 µM (active)
same,AC50,[3],31.1 µM (active)
same,AC50,[4],50 µM (active)
same,AC50,[5],75.5 µM (active)
CC(C)CCCCCCOC(=O)CCCCC(=O)OCCCCCCC(C)C,outcome,[2],inactive
same,outcome,[4],inactive
same,outcome,[5],inactive
O=C(/C=C/c1ccc(O)cc1)CC(=O)/C=C/c1ccc(O)cc1,AC50,[4],62.8 µM (active)
same,AC50,[5],28.4 µM (active)
NC(=O)N1C(=O)C(C(=O)c2cc(Cl)cs2)c2cc(F)c(Cl)cc21 (stereo unspecified),AC50,[2],2.88 µM (active)
same,outcome,[4],inactive
same,outcome,[5],inactive
CC(C)(C)CC(C)(C)c1ccc(O)c(-n2nc3ccccc3n2)c1,outcome,[2],inactive
same,AC50,[4],90.1 µM (active)
same,AC50,[5],82.8 µM (active)
CCOC(=O)CC(O)(CC(=O)OCC)C(=O)OCC,outcome,[2],inactive
same,outcome,[4],inactive
same,outcome,[5],inactive
CCCCOCCO,outcome,[2],inactive
same,outcome,[4],inactive
same,outcome,[5],inactive
CC(=O)NC1(c2cccc(F)c2)CCN(CC[C@@]2(c3ccc(Cl)c(Cl)c3)CN(c3ccccc3)C(=O)CO2)CC1,outcome,[2],inactive
same,AC50,[4],41.5 µM (active)
same,AC50,[5],41.5 µM (active)
Cc1ccc(S(=O)(=O)O)c(C)c1,outcome,[4],inactive
same,outcome,[5],inactive
